High-throughput results: PubChem BioAssay, several laboratories
Calb FLC = C. albicans growth inhibition with fluconazole, primary screen, CaCi-2 strain, Alamar Blue fluorescence. C. albicans CaCi-2 (fluconazole-resistant clinical isolate) + fluconazole, 48 h. growth inhibition, % (concentration not given with the values). 300,000 tested, 0.57% active;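 active means growth inhibition above about 58% in most replicates, limit read from the data, passing the limit was not always enough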;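 further: all wells also contain fluconazole at 8 µg/ml as a sub-toxic cotreatment; 0% = median of DMSO wells and 100% = median of geldanamycin control wells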
Cl transport mod = KCC2 cotransporter modulators, thallium flux, primary screen, cell-based, HEK293 KCC2, FluoZin-2 fluorescence, MLSMR. Solute carrier family 12 member 5 (Homo sapiens), Q9H2X9. KCC2 cells, thallium flux FluoZin-2 fluorescence. B-score of Tl+ flux slope (higher = more flux/activation; lower = inhibition) at 10 µM. 190,000 tested, 2.2% active;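 active means thallium flux slope and its plate-corrected score both differing from the plate sample mean at a set confidence after two filtering rounds, in either direction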;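 further: slope of fluorescence scaled to starting intensity during 10 to 20 s after thallium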
H9c2 protect = cardioprotection against H2O2-induced cell death, primary screen, uHTS, H9c2 cells, ATPLite luminescence; H9c2 cardiomyocytes, H2O2 injury protection, 2 h; AID 588492, 2011; protection from H2O2 cell death, % at 20 µM; 360,000 tested, 0.63% active;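 active means compounds giving at least 50% protection of heart cells from peroxide-induced death in the single-dose screen, raw or plate-pattern-corrected value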;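 further: 0% = DMSO wells with peroxide and 100% = DMSO wells without peroxide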
Efflux pump inh = inhibitors of Candida efflux pumps in yeast, primary screen, S. cerevisiae, Nile Red, multiplex; S. cerevisiae Candida pump triplex; inhibition, % at 10 µM; 330,000 tested, 0.44% active; AID 485275, 2010;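 active means plate passing quality check with inhibition over a set limit, or well fluorescence over plate mean plus 4 SD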;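 further: Nile Red retained in pooled yeast measured as flow cytometry median fluorescence; 0% = buffer negative control and 100% = Enniatin B positive control; higher means more Nile Red kept so more efflux inhibition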
PHOSPHO1 block = PubChem AID 1565. Phosphoethanolamine/phosphocholine phosphatase (Homo sapiens), Q8TCT1. recombinant PHOSPHO1, absorbance phosphatase assay. inhibition, % at 13.3 µM. 290,000 tested, 1.1% active; in the data active means inhibition above about 60%
Cmpd fluor yeast = flagged as fluorescent in efflux inhibitor counter-screen; fluorescence ratio to DMSO, % at 10 µM; AID 588517; 1,700 tested, 4% active; S. cerevisiae AD/pABC3, compound fluorescence, flow cytometry; shares compounds with Efflux pump inh;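 active means fluorescence ratio to DMSO above its plate's cutoff, the plate mean ratio plus 5 SD, cut at about 210% in these data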;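 further: unstained yeast with no Nile Red so the signal is compound autofluorescence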
Mdr1 pump inh = inhibitors of Candida albicans Mdr1 efflux, confirmation, flow cytometry, singleplex, Cherry Pick1 set; 1,700 tested, 1% active; inhibition, % at 10 µM; shares compounds with Efflux pump inh; S. cerevisiae AD/CaMDR1, Nile Red efflux; in the data active means inhibition above about 26%;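 further: 0% = DMSO vehicle and 100% = reference inhibitor; higher means more Nile Red retained so more efflux inhibition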
Cdr2 pump inh = inhibitors of Candida albicans Cdr2 efflux pump, confirmation, S. cerevisiae AD/CaCDR2, flow cytometry, cherry pick 1, singleplex; Nile Red retention ratio vs DMSO, % at 10 µM; 1,700 tested, 4% active; Nile Red retention; shares compounds with Efflux pump inh; in the data active means Nile Red retention ratio vs DMSO above about 190%;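 further: higher ratio means more blocking of Cdr2 efflux of the dye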
CaCdr1 efflux inh = inhibitors of Candida albicans Cdr1 efflux pump, confirmation, S. cerevisiae AD/CaCDR1, flow cytometry, cherry pick 1, singleplex. inhibition, % at 10 µM. Nile Red efflux. 1,700 tested, 1% active. shares compounds with Efflux pump inh;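 active means inhibition above the screen-wide mean plus twice its standard deviation, cut at about 32% in these data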
* hit, by the source's call; nt = not tested or not shown. The list is not random: actives were taken first. Their share in the collection is about 3.3%.

SMILES | Calb FLC | Cl transport mod | H9c2 protect | Efflux pump inh | PHOSPHO1 block | Cmpd fluor yeast | Mdr1 pump inh | Cdr2 pump inh | CaCdr1 efflux inh
Cn1c(=O)c2c(nc(CN3CCN(C(=O)c4ccco4)CC3)n2CC(=O)C(C)(C)C)n(C)c1=O | 17 | nt | 0 | 0 | 43 | nt | nt | nt | nt
c1ccc(CSc2nnc(-c3cccnc3)o2)cc1 | 0 | -0.057 | 6 | 0 | -48 | nt | nt | nt | nt
CCCCOc1ccc(C(=O)N/C(=C\c2ccc([N+](=O)[O-])cc2)C(=O)OCc2ccco2)cc1 | nt | -0.38 | -10 | 0.4* | -2 | 155 | 2 | 116 | 0
Clc1ccc(N(CC2CO2)CC2CO2)cc1 (centres undefined) | nt | nt | 0 | nt | nt | nt | nt | nt | nt
Fc1ccc(CN2CCN(c3ncnc4scc(-c5ccccc5)c34)CC2)cc1 | 14 | nt | -8 | 1.7* | 28 | 100 | 0 | 93 | 0
C=CCNC(=O)NC(=O)COC(=O)/C(C#N)=C/c1cc(C)n(CC(C)C)c1C | 3 | -0.63 | -6 | 2.4* | -4 | 100 | 0 | 102 | 0
C#CCOCCOCCOCCNc1nc(N2CCN(C(=O)C([C@@H](C)CC)n3cc(C(N)COC(=O)C(F)(F)F)nn3)CC2)nc(N2CCN(C(=O)[C@H](CCC(=O)O)n3cc(C(N)CC(C)C)nn3)CC2)n1 (some centres undefined) | 7 | nt | nt | 0 | nt | nt | nt | nt | nt
CCOC(=O)c1cccc(NC(=O)c2ccc(NC(=O)c3ccco3)cc2)c1 | 1 | nt | 28 | 0 | 20 | 88 | 0 | 95 | 0
CCCCc1ccc(S(=O)(=O)NC(=O)C2(C)CCN2C(=O)c2cccc(F)c2)cc1 (centres undefined) | nt | nt | 3 | nt | nt | nt | nt | nt | nt
CN(C)c1ccc(/C=C/c2nc3ccccc3s2)cc1 | -19 | -0.095 | -40 | 0.6* | 38 | 98 | 0 | 116 | 0
C/C(=N\NC(=O)c1ccn(C)n1)c1ccc(NC(=O)C2CCCC2)cc1 | 20 | 0.93 | 0 | 0 | 3 | nt | nt | nt | nt
COC(=O)c1cc(S(=O)(=O)Nc2cccc(C)c2C)cn1C | 3 | nt | -8 | 0 | 20 | nt | nt | nt | nt
CCOC(=O)C1=C(C)Nc2sc(C(=O)c3ccc(OC)cc3)c(N)c2C1c1ccc(C(=O)OC)cc1 (centres undefined) | 13 | 0.36 | 3 | 11* | 0 | 106 | 0 | 107 | 0
CC(C)(C)NC(=O)C[C@H]1C[C@H](C(=O)N2CCCCC2)[C@@]2(C)c3[nH]c4ccc(Cl)cc4c3CCN2C1=O | nt | nt | 11 | 1 | nt | nt | nt | nt | nt
CCOc1ccc(-n2c(-c3ccccc3)c[n+]3c2CCC3)cc1 | -16 | -0.31 | -18 | 0 | 43 | nt | nt | nt | nt
COc1ccc2cc1Oc1ccc(cc1)CC1c3c(cc(OC)c4c3Oc3cc5c(cc3O4)CCNC5C2)CCN1C (centres undefined) | 9 | -1.3 | -18 | 1 | 20 | nt | nt | nt | nt
O=C(C[n+]1cc(-c2ccc(Cl)c(Cl)c2)n2c1CCC2)OCc1ccccc1 | -1 | -0.19 | -1 | 6.4* | -1 | 112 | 0 | 95 | 0
COc1ccc2cc1Oc1ccc(cc1)C[C@H]1c3c(cc(OC)c4c3Oc3c(ccc5c3[C@H](C2)N(C)CC5)O4)CCN1C | nt | nt | -21 | 4.3* | nt | 106 | 0 | 108 | 0
O=C(CN1CCN(CCOCCO)CC1)N1c2ccccc2Sc2ccc(Cl)cc21 | -2 | nt | 14 | 1.4* | 22 | 105 | 0 | 104 | 0
COc1ccc(NC(=O)CSc2nc3c(c(=O)n2-c2ccccc2OC)SCC3)cc1 | -1 | -0.85 | 20 | 1.1* | -10 | 79 | 0 | 93 | 0
Cc1ccc(C(=O)N2CCC3(CC2)Oc2ccc(Cl)cc2C(=O)C32CC(c3ccccc3)=NO2)s1 (centres undefined) | -2 | 0.48 | 4 | 0 | 16 | 94 | 0 | 91 | 0
